Inconclusive results are not listed. Calls of active or inactive are those of the source. Calls come from the whole dose curve; as a rule, active = well fitted curve in the direction sought with a large enough effect; inconclusive = small, poorly fitted or top-dose-only effect, or another doubt; inactive = no such curve, though single readings can be large; an effect the other way counts as inactive or inconclusive.
How the values were obtained:
[1] = A2780 Cisplatin Sensitive Ovarian Cancer Cell Toxicity qHTS against the NCATS CANVASS Library (AID 1347353); details: outcome: dose series up to 46.1 µM; note: nearly all actives have a fitted effect of over 60% in size
Procedure, shortened: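 Luminescent ATP content (ATPLite, 10 min at room temperature) served as the read-out after cells had been exposed to compounds for 72 hours at 37 °C. Dosing followed an 11-point concentration series.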

[2] = UWB1.289-WTBRCA1 Cancer Cell Toxicity qHTS against the NCATS CANVASS Library (AID 1347354)
Procedure, shortened: (§1)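 Luminescent ATP read-out (CellTiter-Glo, 15min at room temperature) measures survival after cells face an 11-point compound series for 72 hours at 37 degrees C/5% CO2.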

[3] = HEK-293 Cancer Cell Toxicity qHTS against the NCATS CANVASS Library (AID 1347355); details: outcome: dose series up to 46.1 µM; note: series mostly up to about 46 µM; nearly all actives have a fitted effect of over 65% in size
Procedure, shortened: as §1

[4] = HPAF-II 24hr Apoptosis Induction qHTS against the NCATS CANVASS Library (AID 1347356)
Procedure, shortened: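 Luminescent caspase-3/7 signal (DEVD substrate, Caspase-Glo) served as read-out, taken 15 min after reagent addition to HPAF-II cells exposed 24 h to compounds.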

[5] = HEK293 18hr Apoptosis Induction qHTS against the NCATS CANVASS Library (AID 1347357)
Procedure, shortened: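 Cells seeded at 500/well in DMEM + 10% FBS. Compounds pinned, 11 concentrations. 18 h, 37 degrees C/5% CO2. Caspase-Glo 3/7 added, 15 min RT dark, luminescence read.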

[6] = HPAF-II 12hr Apoptosis Induction qHTS against the NCATS CANVASS Library (AID 1347358)
Procedure, shortened: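 500 HPAF-II cells/well; cmpds 11-pt; 12 hr, 37 degrees C/5% CO2; Caspase-Glo 3/7 added, 15 min RT dark; luminescence read. Doxorubicin titration as control.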

[7] = HEK293 24hr Apoptosis Induction qHTS against the NCATS CANVASS Library (AID 1347359)
Procedure, shortened: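 HEK293 cells, 500 per well, exposed to an 11-point compound series for 24 hours at 37 degrees C. Caspase 3/7 activity read by Caspase-Glo luminescence (DEVD substrate) after 15 min at room temperature.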

[8] = HPAF-II 18hr Apoptosis Induction qHTS against the NCATS CANVASS Library (AID 1347360)
Procedure, shortened: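 Seed HPAF-II cells at 500/well in DMEM + 10% FBS, pin-transfer compounds, incubate 18 hours at 37 degrees C/5% CO2, add Caspase-Glo 3/7 reagent, wait 15 min, read luminescence.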

[9] = HEK293 12hr Apoptosis Induction qHTS against the NCATS CANVASS Library (AID 1347361)
Procedure, shortened: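 Cells are seeded, dosed with an 11-point compound series and incubated 12 hours. Caspase-3/7 activity is detected by luminescent DEVD-substrate reagent after 15 minutes at room temperature.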

[10] = tested on: NAD(P)H diaphorase (Clostridium kluyveri); test: Diaphorse counterscreen qHTS: Assay Interference Panel against the NCATS CANVASS Library (AID 1347362)
Procedure, shortened: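 Clostridium kluyveri diaphorase in PBS + 0.01% Tween-20 preincubated 15 min with compounds. Resazurin and NADH then added for 5 min at room temperature in the dark; resorufin fluorescence read (ex 525, em 598).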

[11] = target: Luciferin 4-monooxygenase (Photinus pyralis) (UniProt P08659); test: Firefly luciferase counterscreen qHTS: Assay Interference Panel against the NCATS CANVASS Library (AID 1347363); note: series mostly up to about 57 µM
Procedure, shortened: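 Purified P. pyralis luciferase (0.04 ug/mL, 4x reagent) added to Tris-acetate buffer with 0.013 mM D-luciferin, 0.013 mM ATP and 13.3 mM Mg-acetate; compounds preincubated 15 min, then luminescence read after 5 min, RT.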

[12] = KB-8-5-11 Cancer Cell Toxicity qHTS against the NCATS CANVASS Library (AID 1347364); details: outcome: dose series up to 46.1 µM; note: nearly all actives have a fitted effect of over 75% in size
Procedure, shortened: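 Plate 500 KB-8-5-11 cells per well in DMEM + 10% FBS, add compounds by pin transfer, incubate 72 hr at 37C. Add CellTiter-Glo, wait 10 minutes at room temperature, read luminescence.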

[13] = SDT Cancer Cell Toxicity qHTS against the NCATS CANVASS Library (AID 1347365); details: outcome: dose series up to 46.1 µM; note: nearly all actives have a fitted effect of over 60% in size
Procedure, shortened: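 qHTS, SDT dog glioma line, 500 cells/well; cpds 11 pts; 72 hr, 37C, 5% CO2; CellTiterGlo ATP luminescence.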

[14] = KB-3-1 Cancer Cell Toxicity qHTS against the NCATS CANVASS Library (AID 1347366); note: series mostly up to about 46 µM; nearly all actives have a fitted effect of over 75% in size
Procedure, shortened: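 Luminescence from CellTiter-Glo (10 min, room temperature) measured KB-3-1 viability after 72 hr compound exposure at 37C. Cells were seeded at 500/well and tested in an 11-point series.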

[15] = qHTS for ATAD5 Agonist screened against the NCATS CANVASS Library (AID 1347367);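 note: luciferase reporter driven by ATAD5 which rises upon DNA damage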
Procedure, shortened: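 HEK293T-ATAD5 luc reporter; 2000 cells/well; 5hr settle; cpd 11-pt qHTS; 16hr 37C 5% CO2 dark; viability by CellTiter-Fluor (AFC fluorescence); then luciferase luminescence, 30min RT.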

[16] = G06 Cancer Cell Toxicity qHTS against the NCATS CANVASS Library (AID 1347368); note: series mostly up to about 46 µM; nearly all actives have a fitted effect of over 60% in size
Procedure, shortened: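 Dog G06 glioma line, 500 cells/well; cpds pin-transferred, 11-pt; 72 hr, 37C/5% CO2; CellTiterGlo luminescence (ATP) endpoint.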

[17] = MCF7 Cancer Cell Toxicity qHTS against the NCATS CANVASS Library (AID 1347369); details: outcome: dose series up to 46 µM
Procedure, shortened: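 Cells seeded at 500/well, then compound pinned. Plates incubated 72 hr at 37C, 5% CO2. CellTiterGlo added; luminescence read.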

[18] = qHTS for ATAD5 Antagonist screened against the NCATS CANVASS Library (AID 1347370);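 note: HEK293T cells carrying an ATAD5 luciferase reporter co-treated with 10 µM 5-fluorouridine; series mostly up to about 46 µM; nearly all actives have a fitted effect of over 65% in size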
Procedure, shortened: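 HEK293T cells with stably integrated ATAD5-luciferase reporter, 2000/well, 5 h attachment; compounds plus 10 µM 5-fluorouridine, 16 h at 37 °C. Luciferase luminescence read, with CellTiter-Fluor viability read first.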

[19] = J3T Cancer Cell Toxicity qHTS against the NCATS CANVASS Library (AID 1347371); details: outcome: dose series up to 46.1 µM
Procedure, shortened: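 Cells plated at 500 per well, compounds pin-transferred, plates incubated 72 hr at 37C, then CellTiterGlo added and luminescence read to measure ATP content.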

[20] = target: Nuclear receptor subfamily 1 group I member 3 (Homo sapiens) (UniProt Q14994); test: qHTS for Constitutive Androstane Receptor (CAR) Antagonist screened against the NCATS CANVASS Library (AID 1347372);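 note: cells stimulated with 50 nM CITCO agonist so inhibition reflects antagonism; series mostly up to about 46 µM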
Procedure, shortened: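 HepG2 cells stably carrying hCAR and CYP2B6-2.2kb luciferase reporter, 2500 cells/well, compound with 50 nM CITCO agonist for 24hr at 37C. ONE-Glo luminescence measured CAR activity; CellTiter-Fluor read viability.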

Measured: outcome

Sequence of Luciferin 4-monooxygenase (Photinus pyralis) (P08659 whole entry, looked up): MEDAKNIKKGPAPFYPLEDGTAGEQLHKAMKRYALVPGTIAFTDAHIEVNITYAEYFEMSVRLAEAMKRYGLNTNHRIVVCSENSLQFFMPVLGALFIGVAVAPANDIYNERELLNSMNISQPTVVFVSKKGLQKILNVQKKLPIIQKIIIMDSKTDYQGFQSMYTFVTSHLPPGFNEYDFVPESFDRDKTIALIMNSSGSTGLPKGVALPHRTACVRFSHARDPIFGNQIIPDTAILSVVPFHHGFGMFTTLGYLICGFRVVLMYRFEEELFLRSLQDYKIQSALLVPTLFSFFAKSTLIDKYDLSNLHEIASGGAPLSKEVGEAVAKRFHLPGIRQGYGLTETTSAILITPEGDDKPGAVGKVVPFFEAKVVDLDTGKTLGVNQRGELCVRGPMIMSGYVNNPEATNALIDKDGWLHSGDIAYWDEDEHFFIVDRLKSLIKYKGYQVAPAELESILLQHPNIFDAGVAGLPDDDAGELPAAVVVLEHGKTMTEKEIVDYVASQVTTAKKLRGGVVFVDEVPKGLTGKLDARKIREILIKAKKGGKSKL
Sequence of Nuclear receptor subfamily 1 group I member 3 (Homo sapiens) (Q14994 whole entry, looked up): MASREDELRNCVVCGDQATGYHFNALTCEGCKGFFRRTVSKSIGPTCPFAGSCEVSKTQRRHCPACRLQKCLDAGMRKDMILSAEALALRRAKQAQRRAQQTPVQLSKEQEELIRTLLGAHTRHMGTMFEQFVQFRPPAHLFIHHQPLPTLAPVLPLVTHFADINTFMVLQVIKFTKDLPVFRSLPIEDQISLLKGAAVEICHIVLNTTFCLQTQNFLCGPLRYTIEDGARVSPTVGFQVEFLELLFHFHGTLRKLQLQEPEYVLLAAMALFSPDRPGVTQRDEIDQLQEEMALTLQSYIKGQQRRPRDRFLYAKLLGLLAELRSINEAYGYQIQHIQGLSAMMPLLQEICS

C/C=C/C=C/C(CC(=O)O)Nc1ccc(C=O)cc1 (stereo not given)
inactive: all assays above

CC1=C2C(=O)O[C@@H](c3ccoc3)[C@]2(C)CCC1
inactive: all assays above
